ATG4B inh: ATG4B (human) cysteine protease inhibition; Q9Y4P1; ATG4B cleavage of LC3-PLA2, NBD-HPC fluorescence, 1 h; inhibition, % at 8.33 µM; 340,000 tested, 0.51% active; AID 504462; in the data active means inhibition above about 40%
Target sequence (Q9Y4P1 whole entry, looked up): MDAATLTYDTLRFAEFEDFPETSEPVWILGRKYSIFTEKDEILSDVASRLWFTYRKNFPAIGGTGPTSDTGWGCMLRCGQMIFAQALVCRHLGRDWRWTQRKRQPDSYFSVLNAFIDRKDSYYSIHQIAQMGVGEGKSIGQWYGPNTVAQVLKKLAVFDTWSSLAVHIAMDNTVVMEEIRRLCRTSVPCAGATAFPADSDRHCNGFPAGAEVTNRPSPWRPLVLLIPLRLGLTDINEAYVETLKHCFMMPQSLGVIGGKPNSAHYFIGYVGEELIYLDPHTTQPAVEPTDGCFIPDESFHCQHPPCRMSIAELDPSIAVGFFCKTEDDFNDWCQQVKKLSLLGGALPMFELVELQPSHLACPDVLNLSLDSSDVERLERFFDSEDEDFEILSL
PfHsp90 set2: growth inhibition of yeast expressing Plasmodium Hsp90. S. cerevisiae expressing PfHsp90, BacTiter-Glo ATP, 48 h; yeast lacking PDR1 and PDR3 efflux regulators. inhibition, % at 9.4 µM. 310,000 tested, 0.32% active. AID 504621;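 active means every replicate shows inhibition above about 80%, whatever the replicate mean, limit read from the data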;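 further: 0% = DMSO neutral controls and 100% = 20 µM radicicol positive controls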
tim23-1 inh: growth inhibitors of tim23-1 mutant yeast. S. cerevisiae tim23-1 growth, BacTiter-Glo luminescence, 24 h. inhibition, % at 20 µM. 330,000 tested, 1.3% active. AID 463212;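 active means growth inhibition of the mutant yeast at or above 50%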;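 further: temperature-sensitive mutant grown at 25 °C; plate controls were DMSO-treated mutant yeast for no effect and medium wells lacking yeast for full effect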
TIM10 inh: TIM10 yeast growth inhibition; S. cerevisiae TIM10 strain growth, BacTiter-Glo luminescence, 24 h; inhibition, % at 10 µM; 330,000 tested, 1.4% active;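 active means inhibition of 40% or more at the single tested concentration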;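 further: wild-type TIM10 isogenic control strain grown at permissive 25 °C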
tim10-1 inh: growth inhibitors of tim10-1 mutant yeast; S. cerevisiae tim10-1 ts strain growth, BacTiter-Glo, 24 h; inhibition, % at 20 µM; 330,000 tested, 2.2% active;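 active means inhibition of at least 40%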;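 further: mutant grown at 25 °C; 0% = DMSO wells with yeast and 100% = wells holding no yeast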
SKKanGAS inh: blocks kanamycin growth of S. pyogenes SKKanGAS strain; AID 1662; BacTiter-Glo, 6 h; inhibition, % at 7.5 µM; 300,000 tested, 1.3% active;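 active means mean replicate score, as percent of positive control median, at least 50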;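 further: strain carries kanamycin resistance gene driven by streptokinase promoter and grows in 40 µg/ml kanamycin; loss of luminescence reflects streptokinase promoter inhibition or plain growth inhibition; 0% = median of DMSO wells and 100% = positive control at its reference dose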
tim10 confirm: confirmation of TIM10 yeast growth inhibitors. S. cerevisiae tim10 strain growth, BacTiter-Glo luminescence, 24 h. shares compounds with TIM10 inh. 4,600 tested, 63% active. inhibition, % at 10 µM;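 active means inhibition of yeast growth at or above a set limit in either of two replicates at 10 µM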;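 further: this counterscreen used the strain with wild-type TIM10; 0% = yeast with DMSO and 100% = medium wells lacking yeast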
* marks the source's active call; other numbers are inactive results; / = not tested or not shown. Hits are enriched below; roughly 4.7% of the tested compounds scored in any of these assays.

SMILES	ATG4B inh	PfHsp90 set2	tim23-1 inh	TIM10 inh	tim10-1 inh	SKKanGAS inh	tim10 confirm
COc1cccc(/C=N/NC(=O)C[n+]2ccccc2)c1O	-8	-28	4	21	15	-4	/
CC(=O)N/N=C/c1ccccc1OCCOc1cccc(C)c1	10	-11	49	47*	10	-2	34*
Cc1ccc(C(c2nnnn2C2CCCC2)N2CCN(c3nc4ccccc4s3)CC2)cc1 (stereo unspecified)	-11	-12	12	56*	38	10	-1
Cc1nn(-c2ccccc2)c(N)c1-c1ccccc1	1	/	23	-15	17	1	/
CC1(C)Cc2ccccc2-c2nc3n(c(=O)c21)CCS3	2	-20	35	-4	39	-12	/
CCc1ccc(N=CC23c4ccccc4C(c4ccccc42)C2C(=O)N(c4ccc(OC)cc4)C(=O)C23)cc1 (stereo unspecified)	2	-22	49	64*	39	-11	48*
COc1ccc(CNC(=S)Nc2ccccc2-c2ccccc2)cc1	/	/	15	48*	24	6	30
CSc1ccc(/C=N/NC(=O)CN2CCN(Cc3ccc(Cl)cc3)CC2)cc1	-16	-2	18	41*	31	7	7
CC(c1ccc(F)cc1)n1c(-c2ccc3ccccc3n2)n[nH]c1=S (stereo unspecified)	-5	-48	49	46*	6	-2	23
S=C(NCCCNC(=S)Nc1ccccc1)Nc1ccccc1	9	-2	22	5	10	2	/
CCC/C(=N\NC(=O)Cc1csc(N2CCOCC2)n1)c1ccccc1	-3	15	19	-11	17	9	/
Oc1c(/C=N/c2ccccn2)sc2ccccc12	-4	16	37	69*	29	26	62*
C/C(=N\NC(=S)NC1CCCCC1)c1ccc(O)cc1	3	/	40	49*	32	-4	42*
COc1ccccc1Cn1c(/C=C/c2ccccc2)nc2ccccc21	-5	-5	29	42*	30	15	-22
O=C(COC(=O)CCS(=O)(=O)c1ccc(Cl)cc1)NCCc1ccccc1	4	-5	16	2	16	2	/
Cc1nc(Nc2ccc3c(c2)OCCO3)c2oc3ccccc3c2n1	-6	8	38	40*	31	12	21
COC(=O)CSc1cc(C(F)(F)F)nc(-c2ccccn2)n1	-8	-23	7	-4	22	-2	/
COCCN1CCn2c(nc3cc(NC(=O)c4cccs4)ccc32)C1	3	-2	38	24	-5	3	/
CN(c1ccccc1)c1nc(N)c([N+](=O)[O-])c(N2CCCCCC2)n1	-10	-1	41	45*	24	-7	17
CCn1cc(Cl)c(C(=O)N2N=C3/C(=C/c4cccs4)CCCC3C2c2cccs2)n1 (stereo unspecified)	-1	/	33	20	21	23	/
Cc1ccc(C(=O)CCC(=O)Nc2ncccc2C)cc1	9	-3	10	9	-6	/	/
O=c1oc2ccccc2c(Nc2cccc3ccccc23)c1[N+](=O)[O-]	4	1	39	49*	31	18	36*
Cc1ccc(C(=O)NCc2ccc3c(c2)OCO3)c(C)c1	2	-5	4	67*	-4	-4	8
COc1ccc(/C=C/C(=O)NCCc2c[nH]c3ccccc23)cc1OC	-13	-34	5	53*	-35	13	9
Cc1nnc(NC(=O)CSc2nnc(Cc3cccn3C)n2-c2cccc(C(F)(F)F)c2)s1	-3	5	-4	1	1	3	/
SMILES	ATG4B inh	PfHsp90 set2	tim23-1 inh	TIM10 inh	tim10-1 inh	SKKanGAS inh	tim10 confirm
Cc1[nH]c(C(=O)N/N=C/c2ccc(C(=O)O)cc2)c(C)c1C(=O)N/N=C/c1ccc(C(=O)O)cc1	11	-1	18	11	8	-4	/
CC(C(=O)NC1CC1)c1ncc(C(F)(F)F)cc1Cl (stereo unspecified)	-14	5	1	2	-6	3	/
O=C(Nc1ccc(F)cc1)Nc1cccnc1Cl	2	7	14	12	21	1	/
COc1ccc(-c2cc(C(=O)N3CCN(c4ccccc4)CC3)no2)cc1OC	-14	/	-4	42*	23	-2	20
CCOc1ccc2c(c1)s/c(=N\S(=O)(=O)c1ccc(OC)cc1)n2C(F)F	-8	-51	17	21	-1	2	/
Cc1ccc(S(=O)(=O)Oc2ccc(/C=N/N=C3/NC(=O)C(CC(=O)O)S3)cc2)cc1 (stereo unspecified)	2	0	25	-2	25	/	/

Bioassay records as filed in PubChem.
